GBA activity = human lysosomal glucosylceramidase modulation. P04062. purified enzyme, resorufin glucoside fluorescence (screen aimed at inhibitors), 20 min. Potency, µM. hit rate 1.1% among 48,000; in the data active = potency below about 15 µM; inconclusive = mostly about 16 µM to 33 µM;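 note: the screen sought inhibitors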
Target sequence (P04062 whole entry, looked up): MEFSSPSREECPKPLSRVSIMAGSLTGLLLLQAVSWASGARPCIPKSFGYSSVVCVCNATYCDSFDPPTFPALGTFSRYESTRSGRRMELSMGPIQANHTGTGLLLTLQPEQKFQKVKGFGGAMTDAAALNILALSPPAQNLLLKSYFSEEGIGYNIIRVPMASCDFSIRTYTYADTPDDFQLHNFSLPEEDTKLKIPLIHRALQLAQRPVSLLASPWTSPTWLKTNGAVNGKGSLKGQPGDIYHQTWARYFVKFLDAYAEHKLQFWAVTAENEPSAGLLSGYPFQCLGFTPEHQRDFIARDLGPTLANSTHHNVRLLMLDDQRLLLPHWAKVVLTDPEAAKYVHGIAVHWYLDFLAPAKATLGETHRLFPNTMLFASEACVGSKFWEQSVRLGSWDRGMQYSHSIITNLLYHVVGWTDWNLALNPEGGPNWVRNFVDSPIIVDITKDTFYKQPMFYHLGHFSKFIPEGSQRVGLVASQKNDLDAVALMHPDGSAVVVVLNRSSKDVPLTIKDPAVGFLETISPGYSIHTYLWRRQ
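Wild-type enzyme at 0.2 nM final in 50mM citric acid/KH2PO4, 10mM sodium taurocholate, 0.01% tween-20, pH 5.9, with resorufin beta-D-glucopyranoside at 30 uM final. Compounds titrated, 20 min at RT, red fluorescence read; AC50 from titration.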
Luciferase inh = blocks Photinus pyralis firefly luciferase activity. AID 411. hit rate 2.2% among 72,000. purified firefly luciferase, luminescence, 8 min. P08659. Potency, µM (titrated, usually from 57.1 µM), hits mostly inhibitors; active = well fitted inhibition curve with a large enough effect; inconclusive = small, poorly fitted or top-dose-only effect; note: nearly all actives have a fitted effect of over 40% in size
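Firefly luciferase (PKLight detection mix) with 10 uM ATP in pH 7.2 imidazole buffer (KCl, MgCl2, Tween 20, BSA). Compounds tested across a concentration series (qHTS). Luminescence read after 8 min at ambient temperature.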
PK Bst = modulators of Bacillus stearothermophilus pyruvate kinase; Potency, µM; purified pyruvate kinase, luminescence ATP production; ribose 5-phosphate activator present at AC10; hit rate 1.2% among 51,000; in the data active = potency below about 11 µM; inconclusive = mostly about 12 µM to 25 µM;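 the screen sought inhibitors and activators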
Of the large screens only hits and unclear results are named; the others gave an inactive call. In the library only some 3.4% were active in any assay of this set; here they are far more common.

O=c1ccn(Cc2ccccc2)c(=O)n1Cc1ccccc1	none
CCCCOC(=O)Nc1ccc(C(=O)OCCC)cc1	none (no result: GBA activity, PK Bst)
CCCOC(=O)Nc1ccc(N2CCCCC2)cc1	Luciferase inh 13µM
Cc1nnc(C)n1/N=C/c1ccc2c(c1)OCCO2	none
CCc1nc2sc3c(c2c(=O)n1N)CCC3	none
O=C(c1n[nH]c2ccccc12)N1CCN(S(=O)(=O)c2ccc3ccccc3c2)CC1	PK Bst 9.2 (no result: GBA activity)
CCCc1nc2ccccc2c(=O)n1/N=C/c1ccc(O)cc1	none
CN(C)c1ccc(-c2ccc3ncnc(NC4CC4)c3c2)cc1	none (no result: GBA activity, PK Bst)
CCCc1nc2ccccc2c(=O)n1/N=C/c1ccc(O)cc1O	none
O=c1ccsn1Cc1ccccc1	Luciferase inh 20µM
Cc1cnc(C(=O)N2CCN(S(=O)(=O)c3ccc4ccccc4c3)CC2)cn1	none (no result: PK Bst)
O=C(O)Cc1c[nH]c2ccc(F)cc12	none (no result: GBA activity, PK Bst)
COc1ccc(C(=O)c2oc3ccccc3c2N)cc1	PK Bst inconclusive
S=c1[nH]nc(COc2ccc(Cl)cc2)o1	PK Bst 3.9
CN=c1scc(C)n1/N=C/c1ccc2c(c1)OCO2	Luciferase inh 4µM, PK Bst 3.2
Nn1c(Nc2ccccc2)nc2sc3c(c2c1=O)CCC3	Luciferase inh 20µM (no result: GBA activity, PK Bst)
COc1ccccc1CNc1cc(-c2cccc(C#N)c2)ncn1	none (no result: GBA activity, PK Bst)
O=C1C=CC(=O)c2c1ccc1c2ccc2ccccc21	none (no result: GBA activity, PK Bst)
CN=c1scc(C)n1/N=C/c1ccc(O)cc1	Luciferase inh 13µM, PK Bst 6.8 (no result: GBA activity)
CC(C)NC(=O)N1CC2(CCN(C(=O)c3cc(C(F)(F)F)cc(C(F)(F)F)c3)CC2)C1	none (no result: GBA activity, PK Bst)
O=C(NC1CCCCC1)C1CCN(S(=O)(=O)N2CCCCCC2)CC1	none
O=C(NC1CCCCCCC1)C1CCN(S(=O)(=O)N2CCC3(CC2)OCCO3)CC1	GBA activity 11
CCCN(CCC)CCc1cccc2c1CC(=O)N2	none (no result: GBA activity, PK Bst)
CN=c1scc(C)n1/N=C/c1ccc(O)cc1O	Luciferase inh 4µM, PK Bst 1.1
COc1ccc2oc(C(=O)C3CC3)c(N)c2c1	Luciferase inh 25µM (no result: PK Bst)
N#CCCn1c(=O)c(-c2cc(F)cc(F)c2)nc2cnc(N3CCOCC3)nc21	none (no result: GBA activity, PK Bst)
COc1ccc(-c2noc(N(C)CC(=O)Nc3cccc(C(F)(F)F)c3)n2)cc1	Luciferase inh 25µM
COc1ccc(-c2noc(CCC(=O)Nc3cccc(C)c3)n2)cc1	none
